Holding throughout (experiment): protein domain microarray probed with biotinylated miRNA; Domain array: 20 mM Tris-HCl pH 7.4, 200 mM KCl, 0.2 mM EDTA, 0.05% NP40, 2 ug/ul heparin, overnight 4 C. ORF array: PBS pH 7.0 with RNase inhibitor, 100 ng RNA; high values mean tight binding
What all share (settings): ssRNA

Experiment [1] addresses T1, PSF (Homo sapiens, UniProt P23246).
T1 sequence: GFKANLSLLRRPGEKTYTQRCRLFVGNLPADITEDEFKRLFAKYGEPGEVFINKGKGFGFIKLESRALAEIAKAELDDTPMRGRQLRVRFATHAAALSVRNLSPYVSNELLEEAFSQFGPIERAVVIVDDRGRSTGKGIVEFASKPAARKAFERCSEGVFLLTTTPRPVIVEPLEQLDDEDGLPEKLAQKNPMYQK

Experiment [2] addresses T2, RKHD1 (Homo sapiens, UniProt Q86XN8).
T2 sequence: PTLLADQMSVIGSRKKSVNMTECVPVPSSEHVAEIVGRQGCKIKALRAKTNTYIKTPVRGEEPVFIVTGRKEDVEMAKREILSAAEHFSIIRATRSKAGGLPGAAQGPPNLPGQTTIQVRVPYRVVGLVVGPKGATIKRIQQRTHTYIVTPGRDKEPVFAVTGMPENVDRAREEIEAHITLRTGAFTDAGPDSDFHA

The target in experiment [3] is T3, ANKRD17 (Homo sapiens, UniProt O75179).
T3 sequence: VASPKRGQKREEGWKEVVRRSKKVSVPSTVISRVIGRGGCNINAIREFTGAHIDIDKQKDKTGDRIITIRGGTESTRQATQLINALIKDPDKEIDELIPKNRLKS

For experiment [4], the target named is T4, RBMS3 (Homo sapiens, UniProt Q6XE24).
T4 sequence: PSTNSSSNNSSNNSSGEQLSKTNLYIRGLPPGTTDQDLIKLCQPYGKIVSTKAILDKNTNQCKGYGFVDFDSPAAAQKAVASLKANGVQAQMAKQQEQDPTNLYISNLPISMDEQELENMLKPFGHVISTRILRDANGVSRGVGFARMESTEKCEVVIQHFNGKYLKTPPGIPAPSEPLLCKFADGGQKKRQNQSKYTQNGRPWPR

For experiment [5], the target named is T5, YTHDC2 (Homo sapiens, UniProt Q9H6S0).
T5 sequence: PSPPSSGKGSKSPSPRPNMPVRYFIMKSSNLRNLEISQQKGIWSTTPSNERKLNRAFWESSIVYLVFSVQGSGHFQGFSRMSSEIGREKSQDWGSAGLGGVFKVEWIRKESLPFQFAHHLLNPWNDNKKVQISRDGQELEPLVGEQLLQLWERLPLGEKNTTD

In experiment [6] the target is VIGILIN(11-14) (Homo sapiens, UniProt Q00341).
Experiment [7] concerns the target SAFB1 (Homo sapiens, UniProt Q15424).
The target of experiment [8] is T6, RNPC3(1) (Homo sapiens, UniProt Q96LT9).
T6 sequence: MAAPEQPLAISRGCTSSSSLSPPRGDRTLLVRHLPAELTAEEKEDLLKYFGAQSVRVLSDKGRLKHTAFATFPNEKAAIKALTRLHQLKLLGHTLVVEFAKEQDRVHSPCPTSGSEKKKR

Experiment [9] has as its target T7, RBM20 (Homo sapiens, UniProt Q5T481).
T7 sequence: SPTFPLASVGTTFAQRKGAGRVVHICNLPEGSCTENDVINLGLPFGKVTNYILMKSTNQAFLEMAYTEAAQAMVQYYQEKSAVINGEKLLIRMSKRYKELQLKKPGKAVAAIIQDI

Experiment [10] concerns the target T8, ADAR(1) (Homo sapiens, UniProt P55265).
T8 sequence: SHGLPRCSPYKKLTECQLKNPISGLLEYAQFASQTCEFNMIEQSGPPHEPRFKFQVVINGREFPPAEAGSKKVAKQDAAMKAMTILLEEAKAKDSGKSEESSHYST

For six sequences, binding signal results are on record in PMC11574364.

Chain of SAFB1 (Q15424 380-500): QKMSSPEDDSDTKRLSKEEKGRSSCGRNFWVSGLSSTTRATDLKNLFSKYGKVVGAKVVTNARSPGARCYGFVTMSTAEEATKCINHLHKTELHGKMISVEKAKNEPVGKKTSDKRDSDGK
Chain of VIGILIN(11-14) (Q00341 861-1229): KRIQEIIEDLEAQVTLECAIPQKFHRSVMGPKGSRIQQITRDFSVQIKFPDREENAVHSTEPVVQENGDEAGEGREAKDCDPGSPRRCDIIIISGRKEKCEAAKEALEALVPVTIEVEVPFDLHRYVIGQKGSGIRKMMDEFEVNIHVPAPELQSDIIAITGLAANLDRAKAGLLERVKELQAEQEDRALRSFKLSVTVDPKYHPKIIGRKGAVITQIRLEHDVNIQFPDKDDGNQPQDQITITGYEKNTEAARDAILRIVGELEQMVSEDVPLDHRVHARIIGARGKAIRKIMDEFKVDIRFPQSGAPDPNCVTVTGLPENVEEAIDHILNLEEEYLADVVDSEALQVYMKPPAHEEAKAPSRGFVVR

As for UGAGGUAGUAGGUUGUAUAGUU, the binding signal in [1] is 265 ± 6.17 fluorescence intensity; in experiment [2] it was 1260 ± 32.7 fluorescence intensity; in [3] it was 26 ± 1.62 fluorescence intensity; in experiment [4] it was 86.8 ± 4.41 fluorescence intensity; in experiment [5], 27.7 ± 2.35 fluorescence intensity; in experiment [6], 145 ± 5.55 fluorescence intensity. For the same sequence, the binding signal in experiment [7] turned out to be 94.4 ± 9.54 fluorescence intensity; in [8] it was 38.5 ± 11.8 fluorescence intensity.

On to CAGUGCAAUGAUGAAAGGGCAU, for which the binding signal in experiment [1] came out at 80.6 ± 13.1 fluorescence intensity; in [2] it was 1330 ± 109 fluorescence intensity; in experiment [3], 37 ± 2.43 fluorescence intensity; in [4] it was 211.2 ± 1.16 fluorescence intensity; in experiment [5] it was 65.2 ± 5.22 fluorescence intensity; in [6] it was 287 ± 28.5 fluorescence intensity. The binding signal in [9] is 34.77 ± 0.255 fluorescence intensity; in experiment [7] it was 228 ± 31.6 fluorescence intensity; in [8] it was 61.8 ± 4.94 fluorescence intensity.

In the case of UGAGGUAGUAGGUUGUGUGGUU, the binding signal is 1020 ± 15.7 fluorescence intensity in [1]; 30.1 ± 1.12 fluorescence intensity in [10]; 1570 ± 135 fluorescence intensity in experiment [2]; 94.6 ± 8.68 fluorescence intensity in [3]; 564 ± 40.7 fluorescence intensity in experiment [4]; 156 ± 16.8 fluorescence intensity in [5]. Besides, the binding signal in experiment [6] amounted to 968 ± 111 fluorescence intensity; in [9], 66.7 ± 5.15 fluorescence intensity; in experiment [7], 633 ± 29.4 fluorescence intensity; in experiment [8], 391 ± 55.5 fluorescence intensity.

For the sequence UGAGGUAGUAGGUUGUAUGGUU, the binding signal came to 837 ± 12.7 fluorescence intensity in [1]; 27.9 ± 1.27 fluorescence intensity in [10]; 1910 ± 204 fluorescence intensity in experiment [2]; 51.9 ± 4.92 fluorescence intensity in experiment [3]; 363 ± 14.3 fluorescence intensity in [4]; 143 ± 6.97 fluorescence intensity in [5]. Further, the binding signal in experiment [6] is 911 ± 66.7 fluorescence intensity; in experiment [9], 53.6 ± 5.51 fluorescence intensity; in experiment [7] it was 299 ± 26.8 fluorescence intensity; in experiment [8], 192 ± 55.7 fluorescence intensity.

As to AGAGGUAGUAGGUUGCAUAGUU, the binding signal in experiment [1] amounted to 905 ± 13.5 fluorescence intensity; in [10], 20.7 ± 1.3 fluorescence intensity; in experiment [2], 2940 ± 199 fluorescence intensity; in [3], 36.4 ± 1.75 fluorescence intensity; in [4], 410 ± 20.1 fluorescence intensity; in [5] it was 114 ± 5.32 fluorescence intensity. For the same sequence, the binding signal in [6] came out at 285 ± 6.8 fluorescence intensity; in experiment [9] it was 39.7 ± 5.85 fluorescence intensity; in experiment [7] it was 280 ± 28.4 fluorescence intensity; in [8], 201 ± 18.2 fluorescence intensity.

In the case of UAGCUUAUCAGACUGAUGUUGA, the results for the binding signal in experiment [2], in experiment [4] and in experiment [7] were 977 ± 62.8 fluorescence intensity, 45.1 ± 0.672 fluorescence intensity and 37.5 ± 1.2 fluorescence intensity, respectively.
